# Reference: the supplement of paper PMC7156485
# Legend:
# Settings in all cases: concentration: 10 µM; 24 h
# [1] = test system: HCC1569; assay: cell number relative to DMSO (% of DMSO); higher = more cells (less growth inhibition / toxicity)
# Summary of the method: (§1)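 Using 384-well plates with 800 cells per well in RPMI plus 10% FBS, HCC1569 and TDF cells were exposed to compounds at 10 µM, in triplicate, for 24 h at 37 °C. Imaging of six fields per well at ×10 followed H1.0 and DAPI staining. The reported quantity, H1.0 nuclear intensity or cell number, is a median of replicates given as percent of the plate control, and HCC1569 values were smoothed for positional effects.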
# [2] = test system: TDF; assay: as above
# Summary of the method: as §1
# [3] = test system: TDF; assay: H1.0 immunofluorescence intensity relative to DMSO (% of DMSO); higher = stronger H1.0 induction, active = 120 or more
# Summary of the method: as §1
# [4] = test system: HCC1569; assay: H1.0 immunofluorescence intensity relative to DMSO (% of DMSO); higher = stronger H1.0 induction, active = 140 or more
# Summary of the method: as §1
# 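Throughout, for H1.0 immunofluorescence intensity relative to DMSO: TDF is a line of transformed human dermal fibroblasts of mesenchymal origin.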
# 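Throughout, for cell number relative to DMSO: TDF denotes transformed human dermal fibroblasts of mesenchymal origin.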
Compound,cell number [1],cell number [2],H1.0 immunofluorescence intensity [3],H1.0 immunofluorescence intensity [4]
"CCCCCC(O)C=CC1C(O)CC(O)C1CC=CCCCC(=O)O (configuration not stated) [9b,11a Prostaglandin F2]",100,98,93.3 (inactive),97.5 (inactive)
CS(=O)(=O)Nc1ccc(-c2coc3cc(OCc4cccc(C(=O)O)c4)ccc3c2=O)cc1,101,109,90.9 (inactive),107 (inactive)
C(=Cc1ccccc1)CN1CCN(C(c2ccccc2)c2ccccc2)CC1 [Cinnarizine],74.9,74.1,106 (inactive),101 (inactive)
Cc1cnc(NC(=O)C2=C(O)c3ccccc3S(=O)(=O)N2C)s1 [Meloxicam],103,105,96.1 (inactive),104 (inactive)
"COc1cc(OC)c2cc(-c3ccncc3)cnc2c1.Cl.Cl [5,7-dimethoxy-3-(4-pyridinyl)quinoline dihydrochloride]",105,102,92.4 (inactive),105 (inactive)
C=CC(C)(O)CCC1C(=C)CCC2C(C)(C)CCCC12C (configuration not stated) [Manool],104,87.8,99.4 (inactive),90.8 (inactive)
"CCCCCC(O)C=CC1C(O)CC(O)C1CC=CCCCC(=O)O (configuration not stated) [9a,11b Prostaglandin F2]",106,99.4,94.2 (inactive),101 (inactive)
CC[C@H](C(=O)Nc1ccccc1N1CCCC1)c1ccccc1 [(2S)-2-Phenyl-N-[2-(1-pyrrolidinyl)phenyl]butanamide],101,103,96.1 (inactive),105 (inactive)
